Screening data from PubChem BioAssay.
HPGD inh – qHTS Assay for Inhibitors of HPGD (15-Hydroxyprostaglandin Dehydrogenase); 15-hydroxyprostaglandin dehydrogenase [NAD(+)] (Homo sapiens), P15428; purified HPGD, NADH fluorescence kinetic, PGE2 substrate; Potency, µM, without a hit: top-dose activity change, negative = inhibition, most hits filed as inhibitors; 150,000 tested, 4.3% active; AID 894, 2007; also: potency is read from the fitted curve at half-maximal effect
Target sequence (P15428 whole entry, looked up): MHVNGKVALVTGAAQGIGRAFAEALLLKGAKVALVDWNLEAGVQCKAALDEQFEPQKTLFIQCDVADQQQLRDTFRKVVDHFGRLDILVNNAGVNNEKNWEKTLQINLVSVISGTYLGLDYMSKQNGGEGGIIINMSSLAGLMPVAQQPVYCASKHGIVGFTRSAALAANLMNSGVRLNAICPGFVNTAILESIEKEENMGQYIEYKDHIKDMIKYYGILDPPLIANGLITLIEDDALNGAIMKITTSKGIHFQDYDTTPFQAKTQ
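NADH formation kinetics: reaction with 30 uM PGE2 and 1 mM NAD+ (final), 20 nM enzyme, Tris-HCl pH 8 with Tween 20, after 15 min compound preincubation at room temperature. Fluorescence change, last versus first of five reads.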
12-hLO inh – qHTS Assay for Inhibitors of 12-hLO (12-human lipoxygenase) | Potency, µM (series often up to 57.1 µM), for the others: top-dose activity change, negative = inhibition, usual class: inhibitors | purified 12-hLO, xylenol orange hydroperoxide absorbance | 150,000 tested, 0.12% active | AID 1452, 2008 | Polyunsaturated fatty acid lipoxygenase ALOX12 (Homo sapiens), P18054; active = well fitted curve in the direction sought with a large enough effect; inconclusive = small, poorly fitted or top-dose-only effect, or another doubt; inactive = no such curve, though single readings can be large; an effect the other way counts as inactive or inconclusive; also: potency is read from the fitted curve at half-maximal effect; nearly all actives have a fitted effect of over 55% in size
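Hydroperoxide formation by human 12-lipoxygenase from 40 uM arachidonic acid was followed colorimetrically via ferric-xylenol orange complex, using the 573/405 nm absorbance ratio. Enzyme concentration was 150 nM, with 30 min reaction at room temperature.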
PNC assembly inh – High Content Assay for Compounds that inhibit the Assembly of the Perinucleolar Compartment | PC3M PTB-GFP, PNC prevalence imaging, 16 h; active compounds read low | activity change (PNC), negative = inhibition, % at 10 µM | 140,000 tested, 3.1% active;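 active = readout at or below -70, meaning at least 70% loss of cells showing the perinucleolar compartment, a nuclear body marking cancer cells; inconclusive = readout between -30 and a set limit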;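 also: plate controls were DMSO wells for no effect and camptothecin positive control wells for full effect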
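Read-out is percentage of cells bearing a perinucleolar compartment, from automated 20x imaging of fixed, Hoechst-stained PC3M PTB-GFP cells. Cells were seeded 4 h, then exposed 16 h to compound (23 nl of library stock) in duplicate plates.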
ALDH1A1 block – qHTS Assay for Inhibitors of Aldehyde Dehydrogenase 1 (ALDH1A1); Purified ALDH1A1, NADH fluorescence, propionaldehyde substrate; 220,000 tested, 7.3% active; Potency, µM (titrated, usually from 75.3 µM), without a hit: top-dose activity, negative = inhibition, most hits filed as inhibitors; AID 1030, 2008; Aldehyde dehydrogenase 1A1 (Homo sapiens), P00352;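 also: potency is read from the fitted curve at half-maximal effect; plate controls were no enzyme wells and a reference inhibitor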
Target sequence (P00352 whole entry, looked up): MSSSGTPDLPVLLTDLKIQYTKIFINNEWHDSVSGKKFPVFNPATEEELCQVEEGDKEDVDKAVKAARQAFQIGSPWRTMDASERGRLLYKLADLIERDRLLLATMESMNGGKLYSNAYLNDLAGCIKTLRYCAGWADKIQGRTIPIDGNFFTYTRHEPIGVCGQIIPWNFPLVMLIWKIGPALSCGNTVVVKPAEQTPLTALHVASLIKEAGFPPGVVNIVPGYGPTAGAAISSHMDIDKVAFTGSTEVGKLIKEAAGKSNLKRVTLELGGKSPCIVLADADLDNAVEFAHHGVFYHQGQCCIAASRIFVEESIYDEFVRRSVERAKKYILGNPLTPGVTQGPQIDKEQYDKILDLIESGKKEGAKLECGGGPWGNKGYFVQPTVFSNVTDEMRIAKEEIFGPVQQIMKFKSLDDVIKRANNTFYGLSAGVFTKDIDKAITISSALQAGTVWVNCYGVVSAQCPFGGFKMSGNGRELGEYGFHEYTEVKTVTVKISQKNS
IMPase Li inh – qHTS Assay for Identifying the Cell-Membrane Permeable IMPase Inhibitors: Potentiation with Lithium | CHO-M1 cells, IP1 TR-FRET (IP-One), carbachol + lithium | Potency, µM (titrated, usually from 59.4 µM), inactives show at the top dose activity, negative = IMPase inhibition, usual class: inhibitors | 210,000 tested, 0.35% active | AID 1457, 2008; active = well fitted curve in the direction sought with a large enough effect; inconclusive = small, poorly fitted or top-dose-only effect, or another doubt; inactive = no such curve, though single readings can be large; an effect the other way counts as inactive or inconclusive;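 also: IP1 builds up when IMPase is blocked and the TR-FRET signal falls; potency is read from the fitted curve at half-maximal effect; plate controls were basal vehicle for no effect and high inhibitor control for full effect; nearly all actives have a fitted effect of over 50% in size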
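Test compounds were applied to CHO-M1 cells previously cultured for 16–30 h at 2000 per well. A small lithium amount accompanied them; after 30 min at 37C, IP1 was quantified by TR-FRET.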
IMPase inh – qHTS Assay for Identifying the Cell-Membrane Permeable IMPase Inhibitors | CHO-M1 cells, IP1 accumulation, HTRF TR-FRET ratio | inhibition (IP1 accumulation), % at 46.1 µM | 120,000 tested, under 10 active | AID 901, 2007; active = well fitted curve in the direction sought with a large enough effect in the signal ratio, not every such curve was filed as active; inconclusive = small, poorly fitted or top-dose-only effect, or a change in a side signal; inactive = no such curve, though single readings can be large or run the other way; the % refers to the signal ratio;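 also: cells stimulated with carbachol in lithium chloride buffer; plate controls were DMSO basal wells for no effect and reference inhibitor wells for full effect; higher means more IMPase inhibition seen as more IP1 and lower FRET ratio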
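CHO-M1, 2000 cells/well, cultured 16–30 h; cpd up to 46 uM; carbachol (50 uM solution, stimulation buffer w/ 50 mM LiCl, pH 7.4), 30 min 37C; IP-One TR-FRET, 10 min RT; Ex 320/Em 665, 620; Hill-fit AC50.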
The depositor's hits bear a star; [ ] = dose if it differs, or a comment. Shown are actives, neighbours in structure and some others; about 11% of the full set was active somewhere. Unless noted, calls follow the shape of the dose curve; as a rule, active = well fitted inhibition curve with a large enough effect (not every such curve was filed as active); inconclusive = small, poorly fitted or top-dose-only effect, or another doubt; inactive = no such curve, though single readings can be large or run the other way. Unless noted, % is scaled to controls: 0 for no effect and ±100 for the full control effect.

Results for COc1ccccc1-n1cnnc1SCC(=O)c1ccc[nH]1 ?
HPGD inh: -4%; 12-hLO inh: 2%; PNC assembly inh: -11; ALDH1A1 block: inconclusive; IMPase Li inh: 11%[38.3 µM]; IMPase inh: 0

Results for Cc1cccc(CNc2ccnc(-c3cccc(C#N)c3)n2)c1 ?
ALDH1A1 block: inconclusive; IMPase Li inh: 15%

How did CCCN1C(=O)/C(=C/c2ccc(OCC(=O)OCC)cc2)NC1=S do in these assays?
ALDH1A1 block: 1µM*; IMPase Li inh: 7%

What do the screens show for `CCOC(=O)CC1C(=O)NCCN1c1nc2ccc(C)cn2c(=O)c1/C=C1\SC(=S)N(C(C)CC)C1=O` (stereo not given)?
ALDH1A1 block: 1.4µM*

What do the screens show for `Oc1ccc(/C=N/Nc2nc(N3CCCC3)nc(N3CCCC3)n2)cc1O`?
ALDH1A1 block: 13µM*; IMPase Li inh: 15%

Results for O=C(CSc1nnc(-c2ccccn2)n1Cc1ccco1)c1ccc(Cl)cc1 ?
HPGD inh: inconclusive; 12-hLO inh: -27%; PNC assembly inh: 26; ALDH1A1 block: 20µM*; IMPase Li inh: -9%[38.3 µM]; IMPase inh: 1

How did CC(=O)c1cn(CCC(C)C)c(=O)[nH]c1=O do in these assays?
HPGD inh: -6%; 12-hLO inh: 1%; PNC assembly inh: inconclusive; ALDH1A1 block: 14%; IMPase Li inh: -6%

Results for O=C(CSc1nccc(=O)[nH]1)N1N=C2/C(=C/c3ccco3)CCCC2C1c1ccco1 (stereo not given) ?
ALDH1A1 block: 14µM*; IMPase Li inh: 9%

How did CCOC(=O)/C(C#N)=C/c1c(N2CCN(Cc3ccc4c(c3)OCO4)CC2)nc2c(C)cccn2c1=O do in these assays?
ALDH1A1 block: 0.71µM*

Results for O=C(c1ccc(COc2ccccc2Br)o1)N1CCCCCC1 ?
HPGD inh: 14µM*; 12-hLO inh: -8%; PNC assembly inh: 26; ALDH1A1 block: 16µM*; IMPase Li inh: 16%[38.3 µM]; IMPase inh: 18

How did COc1ccc(-c2nn(CCC(=O)O)cc2/C=C2\SC(N)=NC2=O)cc1 do in these assays?
HPGD inh: 11µM*; 12-hLO inh: 3%; PNC assembly inh: 35; ALDH1A1 block: 4%; IMPase Li inh: 0%; IMPase inh: -6

What do the screens show for `COC(=O)N1CCC2(CC1)CN(C(=O)Nc1ccc(OC)cc1)C2`?
HPGD inh: -2%; 12-hLO inh: 0%; ALDH1A1 block: 3%; IMPase Li inh: -6%

How did CCOc1ccc(NS(=O)(=O)c2ccc(SC)cc2)cc1 do in these assays?
HPGD inh: -5%; 12-hLO inh: -7%; PNC assembly inh: -14; ALDH1A1 block: 11µM*; IMPase Li inh: 0%; IMPase inh: -2[0.369 µM]

Results for O=C(O)/C=C/C(=O)NCCNc1ncc(C(F)(F)F)cc1Cl ?
ALDH1A1 block: 28µM*; IMPase Li inh: 10%

What do the screens show for `CC(C)=CCC/C(C)=C/C=O`?
HPGD inh: -11%; 12-hLO inh: 0%; ALDH1A1 block: inconclusive; IMPase Li inh: 15%

Results for O=C(O)c1ccc(N2CC3CC(C2)c2cccc(=O)n2C3)c(NC(=S)Nc2ccc(Cl)cc2Cl)c1 (stereo not given) ?
ALDH1A1 block: 16µM*; IMPase Li inh: -4%

How did Cc1cc(-c2ccccc2)n(-c2ccc(C(=O)NC(C)C)cc2)n1 do in these assays?
HPGD inh: -8%; 12-hLO inh: -1%; PNC assembly inh: -7; ALDH1A1 block: -2%; IMPase Li inh: 1%[38.3 µM]; IMPase inh: 3

How did Cn1cccc1C(=O)N1CCC2(CCN(C(=O)Nc3cccc(C#N)c3)CC2)CC1 do in these assays?
HPGD inh: -1%; 12-hLO inh: -2%; ALDH1A1 block: -7%; IMPase Li inh: -22%

Results for Cc1ccc(OCCCCn2c(-c3ccc(Cl)cc3)nc3ccccc3c2=O)cc1 ?
IMPase inh: -2

Results for CC(C)C(=O)Nc1cccc(NC(=O)c2ccc(Cl)cc2Cl)c1 ?
HPGD inh: -4%; 12-hLO inh: -4%; PNC assembly inh: inconclusive; ALDH1A1 block: 11%; IMPase Li inh: 3%

Results for CCN(CC)CCCNC(=O)c1cc(Sc2nnc(C)s2)nc2ccccc12 ?
HPGD inh: 28µM*; 12-hLO inh: 4%; PNC assembly inh: inconclusive; ALDH1A1 block: 2%; IMPase Li inh: 2%

What do the screens show for `Cc1ccc2nc(SCC(=O)NCc3ccco3)[nH]c2c1`?
HPGD inh: -14%; 12-hLO inh: -2%; PNC assembly inh: -17; ALDH1A1 block: 9%; IMPase Li inh: 15%[38.3 µM]; IMPase inh: -3

What do the screens show for `O=C(O)[C@H]1[C@H](C(=O)O)[C@H](C(=O)O)C[C@@H]1C(=O)O`?
HPGD inh: -10%; 12-hLO inh: 0%[11.4 µM]; ALDH1A1 block: 1%[13.5 µM]; IMPase Li inh: 11%

What do the screens show for `O=C1C=C(c2ccccc2)CC(c2cccs2)C1n1cnc([N+](=O)[O-])c1` (stereo not given)?
HPGD inh: -16%; 12-hLO inh: -5%; PNC assembly inh: inconclusive; ALDH1A1 block: inconclusive; IMPase Li inh: 13%[38.3 µM]; IMPase inh: 0

How did CCCCS(=O)(=O)N1CCc2nc(COc3ccccc3)c3c(c2C1)CO[C@@H](C)C3 do in these assays?
HPGD inh: -5%; 12-hLO inh: -3%[11.4 µM]; ALDH1A1 block: 2%[13.5 µM]; IMPase Li inh: 5%

Results for O=C(COC(=O)c1ccc2c(c1)S(=O)(=O)N=C1CCCCCN12)NCc1cccs1 ?
ALDH1A1 block: 14µM*

How did CCOC(=O)C1=C(N)OC2=C(C(=O)CC(C)(C)C2)C1c1cccnc1 (stereo not given) do in these assays?
HPGD inh: 1%; 12-hLO inh: -1%; PNC assembly inh: inconclusive; ALDH1A1 block: -1%; IMPase Li inh: 10%[38.3 µM]; IMPase inh: 10
